Measurements reported in PubChem BioAssay (Tox21).
Records with an inconclusive call do not appear. The source made the active and inactive calls. Unless noted, calls come from the whole dose curve; as a rule, active = well fitted curve in the direction sought with a large enough effect in the repeat runs; inconclusive = weak or mixed curves; inactive = no such curve, though single readings can be large; an effect the other way counts as inactive or inconclusive.

How the values were obtained:
[1] = qHTS assay to identify small molecule agonists of the vitamin D receptor (VDR) signaling pathway - cell viability counter screen (AID 743224); note: series mostly up to about 63 µM; % is set by controls: 0 for no effect and ±100 for the full control effect; nearly all actives have a fitted effect of over 50% in size
How it was run: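 Plated VDR-bla cells (4 h, 37C) received compound, incubated 16 h, then LiveBLAzer substrate 2 h RT; CellTiter-Glo added afterwards, luminescence read at 30 min.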

[2] = qHTS assay to identify small molecule antagonists of the vitamin D receptor (VDR) signaling pathway - cell viability counter screen (AID 743225); note: % is set by controls: 0 for no effect and ±100 for the full control effect; nearly all actives have a fitted effect of over 50% in size
How it was run: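 Parallel cytotoxicity test: VDR-UAS-bla HEK 293T, 3 nM (final) 1-alpha,25-dihydroxyvitamin D3 with test compound, 16 h, 37C. Endpoint is CellTiter-Glo luminescence in the same wells.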

[3] = qHTS assay to identify small molecule agonists of the NFkB signaling pathway - cell viability counter screen (AID 1159515; calls by dose curve; note: series mostly up to about 61 µM; % is set by controls: 0 for no effect and ±100 for the full control effect; nearly all actives have a fitted effect of over 55% in size)
How it was run: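 Using the same wells as the NFkB reporter read, ME-180 NFkB-bla cells given compounds for 5 hr were assessed for viability via CellTiter-Glo, with luminescence taken after a 30 min room-temperature incubation.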

[4] = qHTS assay to identify small molecule agonists of the endoplasmic reticulum stress response signaling pathway (AID 1159516; active = well fitted activation curve with a large enough effect in the signal ratio in the repeat runs, not every such curve was filed as active; the % refers to the signal ratio; note: % is set by controls: 0 for no effect and ±100 for the full control effect)
How it was run: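 An ESRE-bla HeLa cell assay: compounds were pin-transferred from DMSO onto overnight-plated cells and left 5 hr at 37 C. Substrate was then loaded for 2 hr at room temperature before reading fluorescence at 460 nm and 530 nm.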

[5] = qHTS assay to identify small molecule agonists of the endoplasmic reticulum stress response signaling pathway - cell viability counter screen (AID 1159517; calls by dose curve;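 note: HeLa cells carrying an ER stress response element beta-lactamase reporter; series mostly up to about 61 µM; % is set by controls: 0 for no effect and ±100 for the full control effect; nearly all actives have a fitted effect of over 50% in size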)
How it was run: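 CellTiter-Glo was added to wells already read for beta-lactamase FRET, and luminescence was recorded 30 min later. Cells: ESRE-bla HeLa, 1,500 per well, compound exposure 5 hr at 37 C.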

[6] = qHTS assay to identify small molecule antagonists of the retinoid-related orphan receptor gamma (ROR-gamma) signaling pathway - cell viability counter screen (AID 1159520); note: % is set by controls: 0 for no effect and ±100 for the full control effect; nearly all actives have a fitted effect of over 50% in size
How it was run: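 Tet-on ROR gamma CHO cells (1,000/well) were plated 4 hr, given compounds in DMSO for 2 hr at 37 C, then induced with 1 uM final doxycycline for 16 hr. Viability was read as ATP by CellTiter-Glo luminescence after 30 min.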

[7] = qHTS assay to identify small molecule agonists of the AP-1 signaling pathway - cell viability counter screen (AID 1159525; calls by dose curve; note: nearly all actives have a fitted effect of over 55% in size)
How it was run: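 ME-180 AP-1-bla, 2500 cells/well, Opti-MEM + 0.5% dialyzed FBS; overnight 37 °C; cpd 15-pt titration, 5 h 37 °C; CellTiter-Glo 30 min RT; luminescence read; normalised to TOAB and DMSO controls.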

[8] = qHTS assay to identify small molecule agonists of the AP-1 signaling pathway (AID 1159526; calls by dose curve; note: % is set by controls: 0 for no effect and ±100 for the full control effect)
[9] = biological target: Retinoic acid receptor RXR-alpha (Homo sapiens) (UniProt P19793); experiment: qHTS assay to identify small molecule agonists of the RXR signaling pathway (AID 1159527; calls by dose curve; note: % is set by controls: 0 for no effect and ±100 for the full control effect; nearly all actives have a fitted effect of over 35% in size)
How it was run: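 16 hr incubation of compound-treated RXR-alpha-UAS-bla HEK 293T cells (2% charcoal-stripped FBS, 37 C) preceded a 2 hr room-temperature LiveBLAzer FRET substrate step and blue/green fluorescence measurement.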

[10] = qHTS assay to identify small molecule agonists of the RXR signaling pathway - cell viability counter screen (AID 1159529)
How it was run: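 In this parallel viability measure, GeneBLAzer RXR-alpha HEK 293T cells (2% charcoal-stripped FBS) were given a 5 hr preincubation, treated with compounds 16 hr at 37 C, and read by CellTiter-Glo luminescence.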

[11] = qHTS assay to identify small molecule antagonists of the retinoid acid receptor (RAR) signaling pathway - cell viability counter screen (AID 1159551); note: % is set by controls: 0 for no effect and ±100 for the full control effect; nearly all actives have a fitted effect of over 35% in size
How it was run: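 Retinol-stimulated (1 uM final) C3RL4 cells, compound 6 h, 37 C; readout CellTiter-Glo luminescence (ATP) after 30 min RT incubation.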

[12] = qHTS assay to identify small molecule antagonists of the estrogen related receptor (ERR) signaling pathway from Tox21 library - cell viability counter screen (AID 1224834); note: % is set by controls: 0 for no effect and ±100 for the full control effect; nearly all actives have a fitted effect of over 30% in size
How it was run: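 After 17.5 h of compound exposure at 37 C, ERR cells are incubated with CellTiter-Fluor for 30 min and fluorescence intensity serves as the viability measure.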

[13] = biological target: Luciferin 4-monooxygenase (Photinus pyralis) (UniProt P08659); experiment: qHTS assay to identify small molecule inhibitors of firefly luciferase (AID 1224835); note: series mostly up to about 120 µM; % is set by controls: 0 for no effect and ±100 for the full control effect; nearly all actives have a fitted effect of over 25% in size
How it was run: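 Quantitative HTS format; KM concentrations of both substrates. Purified P. pyralis FLuc activity quantified from luminescence images.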

[14] = qHTS assay to identify small molecule agonists of the constitutive androstane receptor (CAR) signaling pathway - cell viability counter screen (AID 1224836); note: series mostly up to about 92 µM; % is set by controls: 0 for no effect and ±100 for the full control effect; nearly all actives have a fitted effect of over 45% in size
How it was run: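 Using CellTiter-Fluor, viability of HepG2 cells harbouring hCAR and CYP2B6-2.2kb was measured following 23 h incubation with a 15-concentration compound series plus PK11195 (0.75 uM final).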

[15] = qHTS assay to identify small molecule antagonists of the constitutive androstane receptor (CAR) signaling pathway - cell viability counter screen (AID 1224837); note: series mostly up to about 92 µM; % is set by controls: 0 for no effect and ±100 for the full control effect; nearly all actives have a fitted effect of over 45% in size
How it was run: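 Counter screen run in HepG2-CYP2B6-hCAR cells: 4 hr settle, compound titration (15 concentrations) with 50 nM CITCO, 23 hr at 37 C/5% CO2, CellTiter-Fluor fluorescence.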

[16] = biological target: Nuclear receptor subfamily 1 group I member 3 (Homo sapiens) (UniProt Q14994); experiment: qHTS assay to identify small molecule antagonists of the constitutive androstane receptor (CAR) signaling pathway (AID 1224838);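 note: HepG2 cells stably expressing hCAR with CYP2B6 luciferase reporter stimulated by CITCO; % is set by controls: 0 for no effect and ±100 for the full control effect; nearly all actives have a fitted effect of over 40% in size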
How it was run: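 Cell line: HepG2 double-stable for hCAR and CYP2B6-2.2kb reporter. Agonist: CITCO, 50 nM final. Compounds: 15 concentrations, 24 h, 37 C. Detection: ONE-Glo luminescence.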

[17] = qHTS assay to identify small molecule antagonists of the retinoic acid receptor (RAR) signaling pathway (AID 1159552)
How it was run: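 C3RL4 RARE-luc cells, overnight plating; retinol 1 uM final added right after compound; 6 hr 37 C; luciferase read at 30 min RT.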

[18] = qHTS assay to identify small molecule agonists of the retinoic acid receptor (RAR) signaling pathway (AID 1159553); note: % is set by controls: 0 for no effect and ±100 for the full control effect
How it was run: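 Reporter readout comes from luciferase under RARE control in C3RL4 cells; compound exposure lasts 6 hr at 37 C in 5% CO2, and luminescence is recorded following a 30 min room-temperature incubation with reagent.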

[19] = biological target: Nuclear receptor ROR-gamma (Homo sapiens) (UniProt P51449); experiment: qHTS assay to identify small molecule antagonists of the retinoid-related orphan receptor gamma (ROR-gamma) signaling pathway (AID 1159521)
How it was run: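 Decreased RORE-driven luciferase luminescence indicates antagonism. Tet-on RORγ CHO cells received compound, then 1 uM final doxycycline 2 h later; signal read after 16 h incubation.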

Sequence of Nuclear receptor subfamily 1 group I member 3 (Homo sapiens) (Q14994 whole entry, looked up): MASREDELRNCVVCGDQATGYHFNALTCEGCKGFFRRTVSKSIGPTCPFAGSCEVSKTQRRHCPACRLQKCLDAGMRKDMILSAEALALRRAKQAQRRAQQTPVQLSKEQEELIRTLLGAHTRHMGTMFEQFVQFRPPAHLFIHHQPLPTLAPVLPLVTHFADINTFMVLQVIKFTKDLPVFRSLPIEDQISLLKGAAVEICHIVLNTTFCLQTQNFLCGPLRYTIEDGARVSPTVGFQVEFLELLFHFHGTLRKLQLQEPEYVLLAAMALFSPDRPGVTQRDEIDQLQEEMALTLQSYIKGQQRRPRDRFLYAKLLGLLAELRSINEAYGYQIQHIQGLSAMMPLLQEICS
Sequence of Retinoic acid receptor RXR-alpha (Homo sapiens) (P19793 whole entry, looked up): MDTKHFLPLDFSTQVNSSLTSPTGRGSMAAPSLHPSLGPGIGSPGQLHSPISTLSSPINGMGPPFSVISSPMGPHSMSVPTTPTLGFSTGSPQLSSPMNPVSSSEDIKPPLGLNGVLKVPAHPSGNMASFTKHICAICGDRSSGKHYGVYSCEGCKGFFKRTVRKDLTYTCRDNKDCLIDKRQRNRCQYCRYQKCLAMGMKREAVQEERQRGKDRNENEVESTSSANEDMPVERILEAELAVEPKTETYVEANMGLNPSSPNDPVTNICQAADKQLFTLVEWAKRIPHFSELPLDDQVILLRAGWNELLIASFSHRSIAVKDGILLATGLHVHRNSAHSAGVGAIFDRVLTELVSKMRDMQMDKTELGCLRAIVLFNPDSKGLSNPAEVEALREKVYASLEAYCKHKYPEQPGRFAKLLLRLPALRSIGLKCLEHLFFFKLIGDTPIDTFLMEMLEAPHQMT
Sequence of Luciferin 4-monooxygenase (Photinus pyralis) (P08659 whole entry, looked up): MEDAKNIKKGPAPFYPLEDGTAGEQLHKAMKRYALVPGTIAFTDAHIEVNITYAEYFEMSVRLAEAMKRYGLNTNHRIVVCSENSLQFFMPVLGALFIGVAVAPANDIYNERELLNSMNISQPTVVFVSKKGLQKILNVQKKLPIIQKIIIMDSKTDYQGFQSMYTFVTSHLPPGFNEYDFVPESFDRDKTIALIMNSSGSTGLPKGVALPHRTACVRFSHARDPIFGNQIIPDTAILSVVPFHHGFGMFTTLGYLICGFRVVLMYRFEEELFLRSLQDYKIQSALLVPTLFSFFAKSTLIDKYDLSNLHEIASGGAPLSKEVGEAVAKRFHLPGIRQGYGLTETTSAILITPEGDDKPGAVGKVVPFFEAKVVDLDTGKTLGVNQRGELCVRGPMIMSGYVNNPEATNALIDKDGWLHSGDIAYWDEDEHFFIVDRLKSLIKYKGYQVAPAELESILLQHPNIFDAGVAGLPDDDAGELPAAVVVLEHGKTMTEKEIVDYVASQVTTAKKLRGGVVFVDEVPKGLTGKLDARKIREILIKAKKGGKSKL

C=C(C)[C@@H]1CC=C(C)CC1
inactive: outcome [1] | outcome [2] | outcome [3] | outcome [4] | outcome [5] | outcome [6] | outcome [7] | outcome [8] | Potency [9] | outcome [10] | outcome [11] | outcome [12] | Potency [13] | outcome [14] | outcome [15] | Potency [16]

COC(=O)CCCCC(=O)O
inactive: outcome [1] | outcome [2] | outcome [3] | outcome [4] | outcome [6] | outcome [7] | outcome [8] | Potency [9] | outcome [10] | outcome [17] | Potency [18] | outcome [12] | Potency [13] | outcome [14] | outcome [15] | Potency [16]

Cn1nnc2c(C(N)=O)ncn2c1=O
inactive: outcome [1] | outcome [2] | outcome [3] | outcome [4] | outcome [6] | outcome [19] | outcome [7] | outcome [8] | Potency [9] | outcome [10] | outcome [11] | outcome [17] | Potency [18] | outcome [12] | Potency [13] | outcome [14] | outcome [15] | Potency [16]

O=C1CCCCO1
inactive: outcome [1] | outcome [3] | outcome [4] | outcome [5] | outcome [6] | outcome [19] | outcome [7] | outcome [8] | Potency [9] | outcome [10] | outcome [11] | outcome [17] | outcome [12] | Potency [13] | outcome [14] | outcome [15] | Potency [16]

CC(=O)C1C(=O)C=C(C)OC1=O (stereo not drawn)
inactive: outcome [1] | outcome [2] | outcome [3] | outcome [4] | outcome [5] | outcome [6] | outcome [19] | outcome [8] | Potency [9] | outcome [10] | outcome [17] | Potency [18] | outcome [12] | Potency [13] | outcome [14] | outcome [15] | Potency [16]

CC(C)C[C@@H]1[C@H](c2ccccc2)OC(=O)N1CCCN1CCCCCC1
inactive: outcome [1] | outcome [3] | outcome [4] | outcome [5] | outcome [6] | outcome [19] | outcome [8] | Potency [9] | outcome [10] | outcome [11] | outcome [17] | Potency [18] | outcome [12] | Potency [13] | outcome [14] | outcome [15] | Potency [16]

CC(=O)CC(=O)Nc1ccc(C)cc1C
inactive: outcome [1] | outcome [2] | outcome [3] | outcome [4] | outcome [5] | outcome [6] | outcome [19] | outcome [7] | outcome [8] | Potency [9] | outcome [10] | outcome [11] | outcome [17] | Potency [18] | outcome [12] | Potency [13] | outcome [14] | outcome [15] | Potency [16]

COC(=O)CCCCC(CCSS/C(CCO)=C(\C)N(C=O)Cc1cnc(C)nc1N)SC(C)=O (stereo not drawn)
inactive: outcome [1] | outcome [2] | outcome [3] | outcome [4] | outcome [5] | outcome [6] | outcome [19] | outcome [7] | outcome [8] | Potency [9] | outcome [10] | outcome [11] | outcome [17] | Potency [18] | outcome [12] | Potency [13] | outcome [14] | outcome [15] | Potency [16]

CCOC(CN1CCN(CC(C)C(=O)c2ccccc2)CC1)c1ccccc1 (stereo not drawn)
inactive: outcome [1] | outcome [2] | outcome [3] | outcome [4] | outcome [5] | activity, negative = cytotoxicity [6] -1.7% [at 19 µM] | activity change, negative = inhibition [19] -4.62% [at 19 µM] | viability change, negative = cytotoxic [7] 14.4% [at 15.8 µM] | activation [8] 5.61% [at 15.8 µM] | activation [9] -12% [at 15.8 µM] | activity change, negative = cytotoxicity [10] -11.3% [at 15.8 µM] | activity change, negative = cytotoxicity [11] 3.44% [at 19 µM] | activity, negative = inhibition [17] 1.21% [at 19 µM] | Potency [18] | viability change, negative = cytotoxic [12] -3.03% [at 19 µM] | activity change, negative = inhibition [13] -1.09% [at 23.6 µM] | viability change, negative = cytotoxic [14] 0.779% [at 19 µM] | activity change, negative = cytotoxicity [15] 3.98% [at 19 µM] | activity, negative = inhibition [16] -25.3% [at 19 µM]

Cc1cc(-c2ccccc2)nnc1NCCN1CCOCC1
inactive: outcome [1] | outcome [2] | outcome [3] | outcome [4] | outcome [5] | outcome [6] | outcome [19] | outcome [7] | outcome [8] | Potency [9] | outcome [10] | outcome [17] | outcome [12] | Potency [13] | outcome [14] | outcome [15] | Potency [16]

O=Cc1ccccc1Cl
inactive: outcome [1] | outcome [2] | outcome [3] | outcome [4] | outcome [6] | outcome [19] | outcome [7] | outcome [8] | Potency [9] | outcome [10] | outcome [11] | outcome [17] | Potency [18] | outcome [12] | Potency [13] | outcome [14] | outcome [15] | Potency [16]
